From PubChem BioAssay
For some assays here: Potency and affinity values are given separately. Activity calls are given as the source filed them. Unless noted, how the calls were made is not given here.

Assays:
[1] = antimalarial activity against Dd2 strain (AID 2302;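 active means growth inhibition above 50% at the single 2 µM test dose, taken to imply half-maximal potency below 2 µM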;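 further: 0% = DMSO untreated growth and 100% = chloroquine plus artemisinin killed control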); conditions: P. falciparum Dd2 in RBCs, LDH growth readout, 72 h; at 2 µM; active compounds read high
[2] = HepG2 cytotoxicity, primary screen, cytotoxicity control for P. falciparum antimalarial project, cell-based, ATP luminescence (AID 2303;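 active means inhibition above 50%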;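 further: 0% = DMSO wells and 100% = digitonin-killed cells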); conditions: HepG2 viability, 24-48 h, at 10 µM, active compounds read high
[3] = target: L-lactate dehydrogenase (Plasmodium falciparum (isolate CDC / Honduras)) (UniProt Q27743); experiment: PfLDH activity inhibition – cell lysate, 3D7 strain, counter-screen for P. falciparum growth inhibition project (AID 2304);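 further: 0% = vehicle and 100% = reference inhibitor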; conditions: P. falciparum 3D7 crude extract, LDH APAD/NBT absorbance; at 2 µM; active compounds read high
[4] = inhibition of 3D7 malaria parasite growth – strain 3D7 (AID 2306);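 further: 0% = DMSO wells and 100% = chloroquine plus artemisinin control wells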; conditions: P. falciparum 3D7 erythrocytic growth, LDH absorbance, 72 h; at 2 µM; active compounds read high
[5] = target: Calcium-dependent protein kinase 1 (Plasmodium falciparum (isolate 3D7)) (UniProt P62344); experiment: PfCDPK1 kinase inhibitors, biochemical, TCAMS library (AID 1159585; cut-off not given, nearly all actives have IC50 up to about 0.98 µM;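 further: inhibitors leave more ATP so luminescence rises with inhibition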); conditions: recombinant PfCDPK1, Kinase-Glo ATP depletion luminescence
[6] = target: Plasmodium falciparum protein kinase 6 (PK6, PF3D7_1337100) (UniProt Q8IDW1); experiment: PfPK6 kinase inhibitors, biochemical, TCAMS library (AID 1159586); conditions: recombinant PfPK6, Kinase-Glo ATP depletion luminescence
[7] = target: Protein kinase 7 (PK7), Plasmodium falciparum 3D7 (PF3D7_0213400) (UniProt Q7YTF7); experiment: inhibition of Plasmodium PK7 catalytic activity – biochemical, TCAMS antimalarial set, Kinase-Glo luminescence (AID 1159587); conditions: recombinant PfPK7, Kinase-Glo ATP depletion luminescence
[8] = target: Calcium-dependent protein kinase 4 (Plasmodium falciparum (isolate 3D7)) (UniProt Q8IBS5); experiment: PfCDPK4 kinase inhibitors, biochemical, TCAMS library (AID 1159588; cut-off not given, nearly all actives have IC50 up to about 0.91 µM); conditions: recombinant PfCDPK4, Kinase-Glo ATP depletion luminescence
Chain of Calcium-dependent protein kinase 4 (Plasmodium falciparum (isolate 3D7)) (Q8IBS5 whole entry, looked up): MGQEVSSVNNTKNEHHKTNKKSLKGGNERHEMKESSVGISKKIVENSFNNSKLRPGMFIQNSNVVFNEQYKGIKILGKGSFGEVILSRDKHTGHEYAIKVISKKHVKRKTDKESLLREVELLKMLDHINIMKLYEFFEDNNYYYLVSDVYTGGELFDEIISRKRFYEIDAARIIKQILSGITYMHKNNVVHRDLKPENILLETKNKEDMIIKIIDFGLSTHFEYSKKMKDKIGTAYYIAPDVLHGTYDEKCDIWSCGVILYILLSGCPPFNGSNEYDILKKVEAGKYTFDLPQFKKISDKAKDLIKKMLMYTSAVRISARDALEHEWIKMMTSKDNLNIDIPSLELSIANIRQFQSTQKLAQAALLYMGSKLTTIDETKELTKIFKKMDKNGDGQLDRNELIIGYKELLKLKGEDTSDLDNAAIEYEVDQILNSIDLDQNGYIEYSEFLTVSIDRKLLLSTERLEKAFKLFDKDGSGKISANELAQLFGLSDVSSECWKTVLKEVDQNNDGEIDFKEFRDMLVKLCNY

Chain of Protein kinase 7 (PK7), Plasmodium falciparum 3D7 (PF3D7_0213400) (Q7YTF7 1-343): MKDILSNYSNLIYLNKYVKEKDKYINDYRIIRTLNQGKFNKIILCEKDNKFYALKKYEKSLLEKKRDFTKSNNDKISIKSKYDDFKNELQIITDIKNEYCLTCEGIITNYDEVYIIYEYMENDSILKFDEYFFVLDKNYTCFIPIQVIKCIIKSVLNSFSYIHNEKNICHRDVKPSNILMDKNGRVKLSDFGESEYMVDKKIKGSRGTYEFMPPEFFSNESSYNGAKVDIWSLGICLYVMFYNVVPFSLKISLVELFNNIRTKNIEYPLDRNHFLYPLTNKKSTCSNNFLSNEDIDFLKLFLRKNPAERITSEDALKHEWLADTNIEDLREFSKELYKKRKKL
Chain of L-lactate dehydrogenase (Plasmodium falciparum (isolate CDC / Honduras)) (Q27743 whole entry, looked up): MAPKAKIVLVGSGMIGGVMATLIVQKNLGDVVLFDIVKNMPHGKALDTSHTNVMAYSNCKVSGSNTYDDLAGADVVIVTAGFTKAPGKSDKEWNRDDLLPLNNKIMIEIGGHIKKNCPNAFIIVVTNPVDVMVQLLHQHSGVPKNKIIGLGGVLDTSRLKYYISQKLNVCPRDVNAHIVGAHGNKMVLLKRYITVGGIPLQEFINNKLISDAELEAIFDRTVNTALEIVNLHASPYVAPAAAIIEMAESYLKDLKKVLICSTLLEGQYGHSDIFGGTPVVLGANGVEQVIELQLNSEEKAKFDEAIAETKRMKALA
Chain of Calcium-dependent protein kinase 1 (Plasmodium falciparum (isolate 3D7)) (P62344 whole entry, looked up): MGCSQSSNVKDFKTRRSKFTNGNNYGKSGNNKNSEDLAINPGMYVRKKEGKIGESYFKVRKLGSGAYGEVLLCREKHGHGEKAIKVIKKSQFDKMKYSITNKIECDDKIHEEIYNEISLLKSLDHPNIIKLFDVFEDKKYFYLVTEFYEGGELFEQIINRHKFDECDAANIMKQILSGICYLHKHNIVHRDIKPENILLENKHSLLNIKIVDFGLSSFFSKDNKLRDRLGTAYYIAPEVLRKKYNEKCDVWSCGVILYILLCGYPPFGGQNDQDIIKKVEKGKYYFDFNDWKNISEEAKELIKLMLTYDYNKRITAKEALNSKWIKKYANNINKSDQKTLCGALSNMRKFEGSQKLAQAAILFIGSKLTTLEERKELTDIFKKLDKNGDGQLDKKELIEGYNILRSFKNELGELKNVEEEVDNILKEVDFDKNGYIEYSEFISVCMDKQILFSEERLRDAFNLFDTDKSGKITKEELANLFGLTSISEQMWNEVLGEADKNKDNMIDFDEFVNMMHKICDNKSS
Chain of Plasmodium falciparum protein kinase 6 (PK6, PF3D7_1337100) (Q8IDW1 1-305): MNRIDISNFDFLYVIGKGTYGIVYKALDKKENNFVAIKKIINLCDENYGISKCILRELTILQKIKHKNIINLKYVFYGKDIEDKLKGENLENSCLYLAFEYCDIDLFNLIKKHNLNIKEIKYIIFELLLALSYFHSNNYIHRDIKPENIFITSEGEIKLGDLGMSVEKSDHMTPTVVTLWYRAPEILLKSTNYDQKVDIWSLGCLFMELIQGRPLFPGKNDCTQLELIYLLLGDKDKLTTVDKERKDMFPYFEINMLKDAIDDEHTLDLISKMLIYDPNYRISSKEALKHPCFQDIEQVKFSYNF

OC(CNc1ccnc(Nc2cccc(OCCCN3CCOCC3)c2)n1)c1ccccc1 (stereo not given)
inactive: growth inhibition [1] 25% | inhibition [2] 48% | inhibition [3] -4% | outcome [5] | outcome [6] | outcome [7] | outcome [8]
active: growth inhibition [4] 97%

COc1ccc2nccc([C@@H](O)CN3CCC(NC(=O)/C=C/c4ccc5cc(C)[nH]c5c4)CC3)c2c1
active: growth inhibition [1] 93% | growth inhibition [4] 97%
inactive: inhibition [2] 7% | inhibition [3] -6% | outcome [5] | outcome [6] | outcome [7] | outcome [8]

NCCc1cccc(-c2cnc3[nH]cc(-c4ccc(C(=O)O)cc4)c3c2)c1
active: growth inhibition [1] 98% | growth inhibition [4] 99%
inactive: inhibition [2] 4% | inhibition [3] -2% | outcome [5] | outcome [6] | outcome [7] | outcome [8]

Cc1ccc(-c2cc(C(=O)Nc3ccc(S(=O)(=O)N(C)Cc4ccccc4)cc3)[nH]n2)c(O)c1
active: growth inhibition [1] 67% | growth inhibition [4] 99%
inactive: inhibition [2] 34% | inhibition [3] -1% | outcome [5] | outcome [6] | outcome [7] | outcome [8]

COc1ccc(CNCc2ccc(-c3ccc(-c4nc5ccc(F)cc5[nH]4)cc3)cc2)cc1
active: growth inhibition [1] 83% | inhibition [2] 70% | growth inhibition [4] 99%
inactive: inhibition [3] 5% | outcome [5] | outcome [6] | outcome [7] | outcome [8]

Clc1cccc(Nc2ccc3c(N4CCCCC4)ncnc3n2)c1
inactive: inhibition [3] 0% | outcome [5] | outcome [6] | outcome [7] | outcome [8]
active: growth inhibition [1] 93% | inhibition [2] 54% | growth inhibition [4] 97%

CCc1c(C)nc(-n2nc(C)cc2NC(=O)CCc2ccccc2)[nH]c1=O
inactive: inhibition [2] 48% | inhibition [3] -1% | outcome [5] | outcome [6] | outcome [7] | outcome [8]
active: growth inhibition [1] 97% | growth inhibition [4] 97%

CN1CCN(c2ccc(Nc3c(C(N)=O)cnc4cc(-c5ccoc5)ccc34)cc2)CC1
active: growth inhibition [1] 99% | growth inhibition [4] 101%
inactive: inhibition [2] 14% | inhibition [3] -3% | outcome [5] | outcome [6] | outcome [7] | outcome [8]

COC(=O)c1ccc2[nH]cc(C3CCN(CCC4CCN(C(=O)/C=C/c5ccc(Cl)c(Cl)c5)CC4)CC3)c2c1
active: growth inhibition [1] 59% | growth inhibition [4] 97%
inactive: inhibition [2] 24% | inhibition [3] 1% | outcome [5] | outcome [6] | outcome [7] | outcome [8]

COc1ccc2nccc([C@@H](O)CN3CCC(NS(=O)(=O)c4cc(Br)c(Br)s4)CC3)c2c1
active: growth inhibition [4] 92%
inactive: growth inhibition [1] 36% | inhibition [2] 14% | inhibition [3] -2% | outcome [5] | outcome [6] | outcome [7] | outcome [8]

N/C(=N/C(=NCCCCCCN=C(/N=C(/N)Nc1ccc(Cl)cc1)N1CCOCC1)N1CCOCC1)Nc1ccc(Cl)cc1
active: growth inhibition [1] 91% | growth inhibition [4] 93%
inactive: inhibition [2] -11% | inhibition [3] 2% | outcome [5] | outcome [6] | outcome [7] | outcome [8]

CCN(CCCN1CCCC1)c1cc(C)nc(Nc2ccc(Cl)cc2)n1
active: growth inhibition [4] 100%
inactive: growth inhibition [1] 12% | inhibition [2] 5% | inhibition [3] 1% | outcome [5] | outcome [6] | outcome [7] | outcome [8]

COc1cc(F)c2nccc([C@@H](O)CN3CCC(NCc4ccc5c(n4)NC(=O)CS5)CC3)c2c1
inactive: growth inhibition [1] 25% | inhibition [2] 23% | inhibition [3] -4% | outcome [5] | outcome [6] | outcome [7] | outcome [8]
active: growth inhibition [4] 103%

Nc1ccnc2ccc(NC(=O)CCCCCc3ccccc3)cc12
inactive: growth inhibition [1] 30% | inhibition [2] 47% | inhibition [3] 3% | outcome [5] | outcome [6] | outcome [7] | outcome [8]
active: growth inhibition [4] 96%

Fc1ccc2nc(-c3ccc(-c4ccc(CN5CCN(CCN6CCOCC6)CC5)cc4)cc3)[nH]c2c1
inactive: inhibition [2] 38% | inhibition [3] -5% | outcome [5] | outcome [6] | outcome [7] | outcome [8]
active: growth inhibition [1] 100% | growth inhibition [4] 101%

CCCCNCc1ccc(-c2nc(CN(CCCn3ccnc3)C(=O)C3COc4ccccc4O3)cs2)cc1 (stereo not given)
active: growth inhibition [4] 93%
inactive: growth inhibition [1] 8% | inhibition [2] 6% | inhibition [3] -4% | outcome [5] | outcome [6] | outcome [7] | outcome [8]

COc1cccc(CN2CCCC(OC(c3ccccc3)c3ccccc3)C2)c1O (stereo not given)
inactive: inhibition [2] 19% | inhibition [3] 0% | outcome [5] | outcome [6] | outcome [7] | outcome [8]
active: growth inhibition [1] 73% | growth inhibition [4] 90%

NCC1CCCN1Cc1ccc(-c2cccc(-c3nc4ccc(C(F)(F)F)cc4[nH]3)c2)cc1 (stereo not given)
active: growth inhibition [1] 97% | growth inhibition [4] 99%
inactive: inhibition [2] 24% | inhibition [3] 1% | outcome [5] | outcome [6] | outcome [7] | outcome [8]

COc1ccc(C(=O)N[C@@H](CC(C)C)C(=O)N[C@H](/C=N/NC(=O)c2ccccc2)CCc2ccccc2)cc1OCCN1CCOCC1
active: growth inhibition [1] 86% | growth inhibition [4] 96%
inactive: inhibition [2] 2% | inhibition [3] 1% | outcome [5] | outcome [6] | outcome [7] | outcome [8]

Cc1cc2nc(-c3ccc(C(=O)NCc4cccc(C(F)(F)F)c4)cc3)[nH]c2cc1C
inactive: growth inhibition [1] 34% | inhibition [2] 4% | inhibition [3] -9% | outcome [5] | outcome [6] | outcome [7] | outcome [8]
active: growth inhibition [4] 98%

c1ccc2[nH]c(CN(Cc3nc4ccccc4[nH]3)Cc3nc4ccccc4[nH]3)nc2c1
inactive: inhibition [2] 39% | inhibition [3] -2% | outcome [5] | outcome [6] | outcome [7] | outcome [8]
active: growth inhibition [1] 86% | growth inhibition [4] 81%

CCCNCCc1ccc(NS(=O)(=O)c2cccc(-c3ccc(Cl)cc3)c2)cc1
inactive: growth inhibition [1] 36% | inhibition [2] 36% | inhibition [3] 0% | outcome [5] | outcome [6] | outcome [7] | outcome [8]
active: growth inhibition [4] 101%

Cc1cccc2[nH]c(-c3ccc(-c4cccc(NC(=O)Nc5ccsc5)c4)s3)nc12
active: growth inhibition [4] 100%
inactive: growth inhibition [1] 29% | inhibition [2] 30% | inhibition [3] -3% | outcome [5] | outcome [6] | outcome [7] | outcome [8]

CC1(C(=O)Nc2ccc([N+](=O)[O-])cc2O)CC2c3ccccc3C1c1ccccc12 (stereo not given)
active: growth inhibition [4] 98%
inactive: growth inhibition [1] 16% | inhibition [2] 37% | inhibition [3] 3% | outcome [5] | outcome [6] | outcome [7] | outcome [8]

CCc1ccc(CN2CCC(CNC(=O)c3cc(-c4ccccc4F)cs3)C2)cc1 (stereo not given)
inactive: growth inhibition [1] 3% | inhibition [2] 29% | inhibition [3] -2% | outcome [5] | outcome [6] | outcome [7] | outcome [8]
active: growth inhibition [4] 100%

CNC(=O)c1cc(S(=O)(=O)N2CCN(c3ccccn3)CC2)cs1
inactive: inhibition [2] -2% | inhibition [3] -3% | outcome [5] | outcome [6] | outcome [7] | outcome [8]
active: growth inhibition [1] 100% | growth inhibition [4] 99%

CC(C)[C@H](NC(=O)c1ccc(O)c(-c2ccc(Cl)c(Cl)c2)c1)C(=O)NCCN1CCOCC1
active: growth inhibition [4] 95%
inactive: growth inhibition [1] 44% | inhibition [2] -4% | inhibition [3] -1% | outcome [5] | outcome [6] | outcome [7] | outcome [8]

COc1cc(Nc2nc(N)n(C(=O)c3ccc4c(c3)OCO4)n2)cc(OC)c1OC
active: inhibition [2] 60% | growth inhibition [4] 90%
inactive: growth inhibition [1] 40% | inhibition [3] 1% | outcome [5] | outcome [6] | outcome [7] | outcome [8]

O=C(NC1CCN(CCC[C@]2(c3ccc(Cl)c(Cl)c3)CCCN(C(=O)c3ccccc3)C2)CC1)c1ccc(Cl)cc1
inactive: growth inhibition [1] 4% | inhibition [3] -1% | outcome [5] | outcome [6] | outcome [7] | outcome [8]
active: inhibition [2] 56% | growth inhibition [4] 95%

COc1csc2cc(Br)ccc12
inactive: growth inhibition [1] -5% | inhibition [2] 6% | inhibition [3] -3% | outcome [5] | outcome [6] | outcome [7] | outcome [8]
active: growth inhibition [4] 101%

CC(CCON1C(N)=NC(N)=NC1(C)C)c1ccc(Cl)c(Cl)c1 (stereo not given)
inactive: inhibition [3] -3% | outcome [5] | outcome [6] | outcome [7] | outcome [8]
active: growth inhibition [1] 97% | inhibition [2] 60% | growth inhibition [4] 98%

CCCCCCCC1=NN2C(=N)C(=Cc3cc(Br)c(OCc4ccc(F)cc4)c(OCC)c3)C(=O)N=C2S1
inactive: growth inhibition [1] -6% | inhibition [2] 4% | inhibition [3] 0% | outcome [5] | outcome [6] | outcome [7] | outcome [8]
active: growth inhibition [4] 95%

CNC(=O)CSc1nnc(-c2ccc(C)cc2)c(-c2ccc(C)cc2)n1
inactive: growth inhibition [1] 49% | inhibition [2] 2% | inhibition [3] -3% | outcome [5] | outcome [6] | outcome [7] | outcome [8]
active: growth inhibition [4] 94%

Cc1cc(N)c2cc(NC(=O)c3cc(C(F)(F)F)cc(C(F)(F)F)c3)ccc2n1
active: growth inhibition [1] 99% | inhibition [2] 100% | growth inhibition [4] 102%
inactive: inhibition [3] 5% | outcome [5] | outcome [6] | outcome [7] | outcome [8]

COc1ccc2nccc([C@@H](O)CN3CCC(NC(=O)Cc4ccc(Br)c5ccccc45)CC3)c2c1
active: growth inhibition [4] 98%
inactive: growth inhibition [1] 40% | inhibition [2] 10% | inhibition [3] -2% | outcome [5] | outcome [6] | outcome [7] | outcome [8]

Cc1noc(C)c1-c1cccc(CNCc2cccc(-c3ccc(-c4nc5ccccc5[nH]4)s3)c2)c1
active: growth inhibition [4] 101%
inactive: growth inhibition [1] 29% | inhibition [2] 24% | inhibition [3] -1% | outcome [5] | outcome [6] | outcome [7] | outcome [8]

O=C(C=Cc1ccc(Cl)c(Cl)c1)NCCCCCN1CCC(CCCNC(=O)[C@@H]2C[C@H]2c2ccccc2)CC1
active: growth inhibition [4] 95%
inactive: growth inhibition [1] 12% | inhibition [2] 45% | inhibition [3] -1% | outcome [5] | outcome [6] | outcome [7] | outcome [8]

O=C(Nc1ccccc1)OCCOc1ccc(CC2SC(=O)NC2=O)cc1 (stereo not given)
inactive: growth inhibition [1] -6% | inhibition [2] 1% | inhibition [3] -3% | outcome [5] | outcome [6] | outcome [7] | outcome [8]
active: growth inhibition [4] 100%

O=C(NCC1COc2ccccc2O1)c1cnc2c(c1)nc(-c1cnc(-c3ccccc3)[nH]1)n2CCSCc1c(F)cccc1Cl (stereo not given)
active: growth inhibition [4] 95%
inactive: growth inhibition [1] 10% | inhibition [2] 6% | inhibition [3] 4% | outcome [5] | outcome [6] | outcome [7] | outcome [8]

O=C(Cc1ccccc1)NC(CCN1CCC(NC(=O)c2ccc(Cl)cc2)CC1)c1ccc(Cl)c(Cl)c1 (stereo not given)
inactive: growth inhibition [1] 23% | inhibition [2] 17% | inhibition [3] -2% | outcome [5] | outcome [6] | outcome [7] | outcome [8]
active: growth inhibition [4] 85%
